Experimental data as given in PubChem BioAssay AID1851 (National Center for Advancing Translational Sciences (NCATS), 2009).
About 5,800 (36%) of roughly 16,000 compounds were called active. Inconclusive results (about 23%) are left out. Some of the results follow. A number with no mark means an inactive call. Calls come from the whole dose curve; as a rule, active = well fitted curve in the direction sought with a large enough effect; inconclusive = small, poorly fitted or top-dose-only effect, or effect the other way; inactive = no such curve, though single readings can be large or run the other way.

The compounds below were run against Cytochrome P450 2C19 (Homo sapiens) (UniProt P33261) (assay: Cytochrome panel assay with activity outcomes). Details: recombinant CYP, pro-luciferin dealkylation, luminescence, p450-cyp2c19; series mostly up to 57.1 µM.
Cytochrome P450 2C19 (Homo sapiens), sequence (P33261 whole entry, looked up): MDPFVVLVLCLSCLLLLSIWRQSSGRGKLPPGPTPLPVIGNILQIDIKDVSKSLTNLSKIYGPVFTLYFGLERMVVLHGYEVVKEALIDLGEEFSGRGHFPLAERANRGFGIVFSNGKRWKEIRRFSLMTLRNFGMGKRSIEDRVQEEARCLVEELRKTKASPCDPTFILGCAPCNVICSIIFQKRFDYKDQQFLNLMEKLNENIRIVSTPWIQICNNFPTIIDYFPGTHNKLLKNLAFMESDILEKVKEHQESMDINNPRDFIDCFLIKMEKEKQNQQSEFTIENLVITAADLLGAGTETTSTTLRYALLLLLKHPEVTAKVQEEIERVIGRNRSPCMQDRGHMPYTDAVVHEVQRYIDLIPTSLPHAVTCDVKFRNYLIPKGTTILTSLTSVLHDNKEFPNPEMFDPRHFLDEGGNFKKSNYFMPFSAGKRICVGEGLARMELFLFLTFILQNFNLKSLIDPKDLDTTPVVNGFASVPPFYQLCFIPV
% is set by controls: 0 for no effect and ±100 for the full control effect.

Question: `COCCn1c(=O)c(-c2cccs2)nc2cnc(N3CCN(C)CC3)nc21` was tested. Which AC50 did it give?
Answer: inactive

Question: With `COc1ccc(-n2c(=O)c(-c3cccs3)nc3cnc(N4CCNCC4)nc32)cc1` as the compound, how does the AC50 read?
Answer: inactive

Question: Which AC50 does the source give for `O=C(NNC(=O)c1cc(-c2ccc(Cl)c(Cl)c2)nc2ccccc12)Nc1ccccc1` here?
Answer: 4.47 µM (active)

Question: For `CS(=O)(=O)N1CCC[C@@]2(CCN(c3ncccn3)C2)C1`, which AC50 is on record?
Answer: inactive

Question: Which AC50 does the source give for `O=C(O)CCC(=O)N1CCc2cc(S(=O)(=O)N3CCCCC3)ccc21` here?
Answer: inactive

Question: For `Cc1noc(C)c1-c1nc(Nc2ccc(F)cc2)c2ccccc2n1`, which AC50 is on record?
Answer: 3.16 µM (active)

Question: Which AC50 does the source give for `COc1ccccc1NC(=O)Cn1cncc1-c1ccc([N+](=O)[O-])cc1` here?
Answer: inactive

Question: How did the AC50 turn out when `Fc1ccc(-c2cn3cc(C(F)(F)F)cc(Cl)c3n2)cc1` was run?
Answer: 10 µM (active)

Question: How did the AC50 turn out when `CCn1c2ccccc2c2cnc(N=CN(C)C)c(C#N)c21` was run?
Answer: 28.2 µM (active)

Question: For `O=C(CCCCCN1C(=O)c2ccccc2C1=O)NCc1ccccn1`, which AC50 is on record?
Answer: inactive

Question: Which AC50 does the source give for `Cc1nn(-c2ccccc2)c(C)c1/C=N/NC(=O)c1cc(-c2ccc(Cl)s2)[nH]n1` here?
Answer: 10 µM (active)

Question: Which AC50 does the source give for `CCCOc1ccc(N2C(=O)CC(S/C(N)=N/N=C(\C)c3cccs3)C2=O)cc1` (stereo not drawn) here?
Answer: 6.31 µM (active)

Question: For `COc1ccc(NC(=O)N2CCC3(CC2)CCN(S(=O)(=O)c2ccccc2)CC3)cc1`, which AC50 is on record?
Answer: inactive

Question: How did the AC50 turn out when `COc1cc(C(=O)NC(=S)Nc2ccc3oc(=O)ccc3c2)cc(OC)c1OC` was run?
Answer: inactive

Question: For `COc1ccc(S(=O)(=O)Nc2ccc(F)cc2)c(C)c1C`, which AC50 is on record?
Answer: 0.0891 µM (active)

Question: With `Clc1ccc2c(NCCNc3ccnc4cc(Cl)ccc34)ccnc2c1` as the compound, how does the activity, negative = inhibition read?
Answer: -22.5% [at 11.4 µM]

Question: With `CN1CCN(c2ncc3ncc(=O)n(Cc4cccs4)c3n2)CC1` as the compound, how does the AC50 read?
Answer: inactive

Question: Which AC50 does the source give for `C[C@@](N)(C(=O)O)c1ccc(S(=O)(=O)O)cc1` here?
Answer: inactive

Question: With `CCNc1ncc2nc(-c3ccc(F)cc3)c(=O)n(-c3ccc(OC)cc3)c2n1` as the compound, how does the AC50 read?
Answer: inactive

Question: With `CC1CCN(CC(=O)N2c3ccccc3Sc3cc4ccccc4cc32)CC1` as the compound, how does the AC50 read?
Answer: 3.16 µM (active)

Question: How did the AC50 turn out when `COc1ccc2[nH]cc(CCNc3ccnc(-c4c(C)noc4C)n3)c2c1` was run?
Answer: 1.58 µM (active)

Question: How did the AC50 turn out when `Cc1cn2c(-c3ccncc3)nnc2s1` was run?
Answer: inactive

Question: Which AC50 does the source give for `CN(C)Cc1ccccc1-c1nccc(NCc2cccs2)n1` here?
Answer: inactive

Question: For `CC1CCN(c2ccccc2NC(=S)NC(=O)c2cccs2)CC1`, which AC50 is on record?
Answer: 8.91 µM (active)

Question: For `O=C(c1ccccc1-c1nc(-c2ccccc2)no1)N1CCOCC1`, which AC50 is on record?
Answer: inactive

Question: `Cc1nc2cnc(N(C)C)nc2n(CCc2ccccc2)c1=O` was tested. Which AC50 did it give?
Answer: 0.631 µM (active)

Question: How did the AC50 turn out when `O=C(O)CCC(=O)N1CCOc2ccc(Cl)cc21` was run?
Answer: inactive

Question: How did the AC50 turn out when `CC(=O)Nc1ccnc(-c2cccnc2)n1` was run?
Answer: inactive

Question: How did the AC50 turn out when `COCC(=O)N1CCN(c2ccc([N+](=O)[O-])cc2)CC1` was run?
Answer: inactive

Question: Which AC50 does the source give for `NC(N)=Nc1nc(CCN2C(=O)c3ccccc3C2=O)cs1` here?
Answer: 2.82 µM (active)

Question: For `CCC(C)[C@H](NC(=O)NC1CCN(Cc2ccccc2)CC1)C(=O)OC` (stereo partly drawn), which AC50 is on record?
Answer: inactive

Question: For `COc1ccc([C@@H](Nc2ccccn2)c2cc(C(C)(C)C)cc(C(C)(C)C)c2O)cc1`, which AC50 is on record?
Answer: 2.51 µM (active)

Question: `COc1ccc(C(=O)n2nc(-c3ccccc3)nc2SC)cc1` was tested. Which AC50 did it give?
Answer: inactive

Question: `NC[C@@H]1O[C@H](O[C@@H]2[C@H](O[C@@H]3O[C@H](CO)[C@@H](COC[C@H]4O[C@@H](CN)[C@@H](O)[C@@H](O)[C@@H]4N)[C@@H]3O)[C@@H](O)[C@@H](N)C[C@H]2N)[C@@H](N)[C@H](O)[C@@H]1O` was tested. Which activity, negative = inhibition did it give?
Answer: 20.1% [at 25.6 µM]

Question: `Cc1cccc(CN2CCN(CC(=O)O)C2=O)c1` was tested. Which AC50 did it give?
Answer: inactive

Question: With `O=C(Nc1ccccc1)[C@@]12C[C@@H]1/C(=N/O)c1ccccc1O2` as the compound, how does the AC50 read?
Answer: 10 µM (active)

Question: With `C=CCNc1sc(C(=O)c2ccc(C)cc2)c(N)c1C#N` as the compound, how does the AC50 read?
Answer: 7.08 µM (active)

Question: For `CCCNC(=O)OC[C@@H]1O[C@H](CCON=C(C)C)C=C[C@@H]1Oc1ccc(OC)cc1`, which activity, negative = inhibition is on record?
Answer: -39.5% [at 11.4 µM]

Question: Which AC50 does the source give for `COc1cccc(OC)c1C(=O)NC(=S)N1CCN(c2ccc(C(F)(F)F)cc2[N+](=O)[O-])CC1` here?
Answer: 14.1 µM (active)

Question: How did the AC50 turn out when `Cc1c(C)n(C(=O)CN2CCC(C)CC2)c2ccccc12` was run?
Answer: 3.55 µM (active)

Question: How did the AC50 turn out when `C[C@H]1NC(=O)NC1=O` was run?
Answer: inactive

Question: Which AC50 does the source give for `CC(=O)c1ccc(OC(=O)C2c3ccccc3Oc3ccccc32)cc1` here?
Answer: 25.1 µM (active)

Question: How did the AC50 turn out when `OC[C@@H]1O[C@@H](n2cnc3c(N[C@H]4CCC[C@@H]4O)ncnc32)[C@H](O)[C@H]1O` was run?
Answer: inactive

Question: How did the AC50 turn out when `CCNc1ncc2nc(CCc3ccccc3)c(=O)n(C)c2n1` was run?
Answer: 2.51 µM (active)

Question: `O=C(COC(=O)c1cccnc1Nc1cccc(C(F)(F)F)c1)NCc1ccc2c(c1)OCO2` was tested. Which AC50 did it give?
Answer: 3.55 µM (active)

Question: How did the AC50 turn out when `COc1ccccc1CN1CCC2(CC1)CCN(S(C)(=O)=O)CC2` was run?
Answer: inactive

Question: `CCCCOc1ccc(C(=O)N/C(=C\c2cccc([N+](=O)[O-])c2)C(=O)OCCC)cc1` was tested. Which AC50 did it give?
Answer: inactive

Question: `COC(=O)c1nc(NC(=O)c2ccccc2)n[nH]1` was tested. Which AC50 did it give?
Answer: inactive

Question: For `Nc1ncnc2c1nc(Br)n2[C@@H]1O[C@H]2COP(=O)(O)O[C@@H]2[C@H]1O`, which AC50 is on record?
Answer: inactive

Question: With `COc1ccc(/C(C)=N/NC(=O)c2ccc(N(C)C)cc2)cc1` as the compound, how does the AC50 read?
Answer: inactive

Question: Which AC50 does the source give for `COc1ccc2[nH]cc(CCNc3nc(-c4cccnc4)nc4ccccc34)c2c1` here?
Answer: 0.501 µM (active)

Question: Which AC50 does the source give for `CCCCCCCC/C=C\CCCCCCCC(=O)NCc1ccc(O)c(OC)c1` here?
Answer: inactive

Question: How did the AC50 turn out when `Cc1ccc(C(=O)O/N=C/c2c(Cl)n(C)c3ccccc23)cc1` was run?
Answer: inactive

Question: How did the AC50 turn out when `O=C(O)[C@H]1C[C@H](C(=O)O)N1` was run?
Answer: inactive

Question: `CCN(CC)S(=O)(=O)c1cc(C(=O)Nc2ccncc2)ccc1Cl` was tested. Which AC50 did it give?
Answer: 0.01 µM (active)

Question: For `CC1(O)c2ccccc2C(=O)N1CCc1ccccc1F` (stereo not drawn), which AC50 is on record?
Answer: 0.251 µM (active)

Question: `CCOC(=O)c1[nH]c2ccc(OC)cc2c1NC(=O)c1ccc2c(c1)OCO2` was tested. Which AC50 did it give?
Answer: 7.08 µM (active)

Question: With `CC(=O)NCCNc1cc(-c2ccccc2C(F)(F)F)ncn1` as the compound, how does the AC50 read?
Answer: inactive

Question: `COc1ccc(-c2cc(C(=O)O)c3c(C)nn(-c4ccccn4)c3n2)cc1` was tested. Which AC50 did it give?
Answer: inactive

Question: `CCCCCCCCCCCCCCCC(=O)NC(C)C` was tested. Which AC50 did it give?
Answer: inactive

Question: How did the AC50 turn out when `O=C(Nc1ccccc1)C(Cc1ccccc1)NC(=O)C12CC3CC(CC(C3)C1)C2` (stereo not drawn) was run?
Answer: inactive

Question: With `Cn1c(=O)c2[nH]c(COCc3nc4c([nH]3)c(=O)n(C)c(=O)n4C)nc2n(C)c1=O` as the compound, how does the activity, negative = inhibition read?
Answer: 25.6% [at 11.4 µM]

Question: Which AC50 does the source give for `COc1ccc(Oc2ncc3nc(-c4cccs4)c(=O)n(C)c3n2)cc1` here?
Answer: inactive

Question: `CCN1CCCCC(=N/O)/C(=N/O)CCCC1` was tested. Which activity, negative = inhibition did it give?
Answer: 10.8% [at 11.4 µM]

Question: Which AC50 does the source give for `Cc1ccc(Sc2nc(C)cc(C)c2S(C)(=O)=O)cc1` here?
Answer: 3.16 µM (active)

Question: `O=[N+]([O-])c1ccc(S(=O)(=O)Cc2ccccc2)c2nonc12` was tested. Which AC50 did it give?
Answer: 3.16 µM (active)

Question: With `Cc1cccc(CNc2nc(-c3ccoc3)nc3ccccc23)c1` as the compound, how does the AC50 read?
Answer: 7.94 µM (active)

Question: `CCOc1ccc(OCc2ccc(C(=O)N3CCc4ccccc4C3)o2)cc1` was tested. Which AC50 did it give?
Answer: 5.62 µM (active)
